From paper PMC4336329 (PLoS ONE, 2015)
Hit rate of the full screen: of about 310,000 compounds, about 14,000 (4.5%) showed an effect of 50% or more. The effect is printed as a negative number. This is one part of a sample in which strong results are shown more often than they occur.

Molecular target: human ether-à-go-go-related gene (hERG) potassium channel (human, UniProt Q12809)
Assay: primary screen, population patch clamp on CHO cells stably expressing hERG; higher = less effect of the substance
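Further: peak tail current of the secondary pulse compared with the same well before compound.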

Chain of human ether-à-go-go-related gene (hERG) potassium channel (Q12809 whole entry, looked up): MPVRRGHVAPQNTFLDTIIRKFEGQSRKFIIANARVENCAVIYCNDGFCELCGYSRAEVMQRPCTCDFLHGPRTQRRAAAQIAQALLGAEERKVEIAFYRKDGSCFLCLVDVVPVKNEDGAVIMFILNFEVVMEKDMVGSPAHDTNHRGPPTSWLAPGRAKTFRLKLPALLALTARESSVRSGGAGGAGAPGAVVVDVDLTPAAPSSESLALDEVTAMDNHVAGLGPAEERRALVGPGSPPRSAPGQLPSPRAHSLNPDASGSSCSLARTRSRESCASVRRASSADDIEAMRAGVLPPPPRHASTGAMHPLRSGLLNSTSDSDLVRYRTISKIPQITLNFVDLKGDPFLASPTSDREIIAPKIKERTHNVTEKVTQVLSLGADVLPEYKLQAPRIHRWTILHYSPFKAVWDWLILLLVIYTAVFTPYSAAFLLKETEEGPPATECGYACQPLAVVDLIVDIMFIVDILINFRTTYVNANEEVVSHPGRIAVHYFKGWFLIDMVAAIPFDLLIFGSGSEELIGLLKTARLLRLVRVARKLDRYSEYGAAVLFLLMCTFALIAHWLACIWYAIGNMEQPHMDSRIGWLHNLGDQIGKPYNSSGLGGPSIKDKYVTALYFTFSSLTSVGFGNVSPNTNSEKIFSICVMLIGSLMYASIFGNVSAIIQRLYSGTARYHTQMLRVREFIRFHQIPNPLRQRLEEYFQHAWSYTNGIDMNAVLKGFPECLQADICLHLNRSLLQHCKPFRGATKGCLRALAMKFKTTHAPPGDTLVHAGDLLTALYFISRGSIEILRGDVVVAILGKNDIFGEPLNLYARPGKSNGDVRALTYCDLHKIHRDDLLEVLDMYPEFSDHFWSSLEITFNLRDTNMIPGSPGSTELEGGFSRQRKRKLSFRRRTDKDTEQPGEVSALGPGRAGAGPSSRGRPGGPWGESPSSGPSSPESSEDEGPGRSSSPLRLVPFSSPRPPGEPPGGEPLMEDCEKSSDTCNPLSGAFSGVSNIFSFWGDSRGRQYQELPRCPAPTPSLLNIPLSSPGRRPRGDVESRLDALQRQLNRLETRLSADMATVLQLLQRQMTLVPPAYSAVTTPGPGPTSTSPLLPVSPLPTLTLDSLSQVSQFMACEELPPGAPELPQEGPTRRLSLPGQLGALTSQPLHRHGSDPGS

Structure (SMILES) | hERG current change (%, negative = inhibition) at 10uM [%]
O=C1CC2(CCCCC2)Oc2ccc(Cl)cc21 | 1.26
c1ccc2c3c([nH]c2c1)-c1[nH]ncc1CC3 | 1.38
COc1ccc(C2c3ccc(O)cc3Oc3ncn4nc(-c5ccco5)nc4c32)cc1OC (stereo not shown) | 22.8
Fc1ccccc1CN1CCC(Cc2ccccc2)CC1 | -24.4
Cc1cc(C)nc(/N=C2\NC(=O)CC(C(=O)O)N2c2ccc(Cl)cc2)n1 (stereo not shown) | 14.9
CN(C)C=NC(=O)c1ccc(N2CCN(c3ncc(C(F)(F)F)cc3Cl)CC2)cc1 | 7.74
O=[N+]([O-])c1cccc(-c2nc3ccc([N+](=O)[O-])cc3[nH]2)c1 | 8.34
COc1cc(NS(=O)(=O)c2cc3c(cc2C)NC(=O)CO3)cc(OC)c1 | -62.2
COC(=O)c1ccc(OCC2c3cc(OC)c(OC)cc3CCN2C(C)=O)cc1 (stereo not shown) | 8.8
CC1(c2ccccc2)NC(=O)N(CC(=O)Nc2ccc(N3CCOCC3)cc2N2CCOCC2)C1=O (stereo not shown) | 6.74
Nn1c(SCC(=O)N2CCN(S(=O)(=O)c3ccc(Cl)cc3)CC2)nnc1-c1cccs1 | -52.1
CCC(C)NC(=O)CSC1=Nc2ccccc2C2=NC(CC(=O)NCc3ccc(F)cc3)C(=O)N12 (stereo not shown) | -11.4
COc1ccc(C)cc1NC(=O)CCNS(=O)(=O)c1cccc(C(F)(F)F)c1 | -27.6
C/C(=N\NC(N)=O)c1ccc(-n2ccnc2)cc1 | 10.9
COc1ccc(-c2nnn(CC(=O)N(C3CCCCC3)C(C)C(=O)NC3CCCC3)n2)cc1OC (stereo not shown) | -22.1
O=C(c1ccc2c(c1)N(Cc1ccccc1)CCS2)N1CCCCC1 | -32.9
CCN(CC)S(=O)(=O)c1ccc(OC)c(NC(=O)c2ccc(OC)c([N+](=O)[O-])c2)c1 | -24.4
CCOC(=O)c1ccc(NC(=O)COc2ccccc2OC)cc1 | 2.1
CN(C)CCN(C(=O)c1ccc(N2C(=O)CCC2=O)cc1)c1nc2cc3c(cc2s1)OCO3.Cl | 0.227
CC(C)OCCCNC(=S)N1CCC(C(=O)c2ccc3c(c2)OCCO3)CC1 | -22.9
CCOC(=O)C1CCCN(C(=O)c2ccc(Cl)cc2)C1 (stereo not shown) | 0.557
CCOC(=O)Nc1ccc2c(c1)OCO2 | 26.2
CCn1c(SCc2nc3ccccc3s2)nnc1-c1cccs1 | -60
CCOC(=O)c1ccc(NC(=O)CCSCCc2ccccn2)cc1 | 0.702
CCOc1ccc(N(C)S(=O)(=O)c2ccc(C)c(C(=O)NCc3ccccc3OC)c2)cc1 | -6.23
NNC(=S)NC1CCS(=O)(=O)C1 (stereo not shown) | 22.1
O=C(O)CC(Sc1n[nH]c(=S)s1)C(=O)O (stereo not shown) | 18.2
CCCN(CCC)CCCNC(=O)C1CCC(CNS(=O)(=O)c2cccc3nsnc23)CC1 (stereo not shown) | -10.1

Structure (SMILES) | hERG current change (%, negative = inhibition) at 10uM [%]
O=C(NCc1ccccn1)c1c(Cl)cccc1Cl | 2.78
Cc1cc(NC(=O)c2ccc(S(=O)(=O)N(C)CC3CCCO3)cc2)no1 (stereo not shown) | 2.09
CC(CC(=O)N1CCN(c2ccc(C(F)(F)F)cn2)CC1)n1ccnc1 (stereo not shown) | -66.2
O=C(CCN1C(=O)c2ccccc2C1=O)NCCCn1ccnc1 | 11.3
CCCCn1c(-c2csc(C(C)C)c2)n[nH]c1=S | 20.9
Cc1cccc2[nH]c3c(N4CCN(C(=O)c5ccco5)CC4)ncnc3c12 | -27
O=C(c1ccc(COc2ccc3ccccc3c2)o1)N1N=C(C(F)F)CC1(O)C(F)F (stereo not shown) | -2.62
O=[N+]([O-])c1ccc(N2CCN(C(=S)Nc3cccc(F)c3)CC2)cc1 | -52
O=C(C1=C[C@@H](C2CC2)C[C@@H](OCCCCO)O1)N1CCN(Cc2ccc3c(c2)OCO3)CC1 | -11.1
c1ccc(CCn2c(SCc3ccccc3)nnc2-c2ccncc2)cc1 | -41.4
Cc1ccc(NC(=O)c2cc([N+](=O)[O-])ccc2N2CCOCC2)cc1S(=O)(=O)N(C)C | -52.8
COc1ccc(C2=NS(=O)(=O)N(C)C(C(=O)N(C)Cc3ccccc3)=C2)cc1 | -69.9
CCCCCCCCN=Cc1c(O)[nH]c(=O)[nH]c1=O | 4.9
CCOC(=O)c1c(C)[nH]c(C)c1S(=O)(=O)N1CCN(C(=O)c2ccco2)CC1 | 16.5
Cn1c(=O)c2c3c(sc2n2c(SCc4ccccc4)nnc12)CCCC3 | -9.93
O=C(Cn1ncc2c3ccccc3n(Cc3ccccc3)c2c1=O)NCCCN1CCOCC1 | -45.2
O=C(Nc1ccccc1)/C(=C\c1ccc(F)cc1)NC(=O)c1ccco1 | 3.87
CCN1CCCC1CN(Cc1cc2cc(C)ccc2[nH]c1=O)C(=O)Nc1ccccc1OC (stereo not shown) | -60
COc1cccc(Nc2nc(-c3cccs3)nc3ccccc23)c1 | 9.19
COc1cccc(CC2(CO)CCN(Cc3cnc(N4CCOCC4)s3)CC2)c1 | -54.7
COc1ccc(C2=Nn3c(nnc3-c3ccncc3)SC2)cc1 | -41.1
Cc1cc2c(n1-c1ccc(Br)cc1)CC(C)(C)CC2=O | -33.5
O=C(CSc1nnc(CN2CCCCC2)n1-c1ccccc1)c1ccc2c(c1)OCO2 | -25.4
Cc1ccc(OCCCNCCO)c(Br)c1.O=C(O)C(=O)O | -10.5
COc1ccc(NC(=S)NN2C(C)CCCC2C)cc1 (stereo not shown) | 16.6
O=C(C1CCCN1S(=O)(=O)c1cccc2nsnc12)N1CCN(c2ccc(F)cc2)CC1 (stereo not shown) | -69.3
CC(NC(=O)c1cccc(S(=O)(=O)N2CCCCCC2)c1)c1ccccc1 (stereo not shown) | -58.2
